Source: PubChem BioAssay AID1159580 (chemical genetic matrix, 2015)
The campaign covered roughly 5,500 compounds. About 2,000 (36%) were called active. Roughly 18% stayed inconclusive and do not appear here. Rule as the data show it: active = normalized growth mostly below about 0.91 (no sharp cut-off); inconclusive = no clear call, values can overlap the other calls; inactive = mostly above about 0.92. The list shows a part of the results.

Test: chemical genetic growth profiling, strain panel (AID 1159580);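 also: tested at 20 µM; growth read once vehicle control cultures reached saturation at 30 °C; 1 = growth at the plate median or of vehicle wells; lower values mean less growth of the strain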
Settings: growth OD

Measured: normalized growth

NC1=NCCN1CC(=O)O
inactive: S. cerevisiae deletion strains, locus YJR043C, strain POL32, active compounds read low 0.98 | S. cerevisiae deletion strains, locus YJR066W, strain TOR1, active compounds read low 0.989 | S. cerevisiae deletion strains, locus YKL009W, strain mrt4, active compounds read low 0.968 | S. cerevisiae deletion strains, locus YKL068W, active compounds read low 0.986 | S. cerevisiae deletion strains, locus YKL085W, strain MDH1 (second series), active compounds read low 0.983 | S. cerevisiae deletion strains, locus YKL085W, strain MDH1, active compounds read low 0.983 | S. cerevisiae deletion strains, locus YKL160W, strain elf1, active compounds read low 1.04 | S. cerevisiae deletion strains, locus YKL190W, strain CNB1, active compounds read low 0.978 | S. cerevisiae deletion strains, locus YKR001C, strain vps1, active compounds read low 0.989 | S. cerevisiae deletion strains, locus YKR026C, strain gcn3, active compounds read low 1.03 | S. cerevisiae deletion strains, locus YKR091W, strain srl3, active compounds read low 1.01 | S. cerevisiae deletion strains, locus YLL001W, strain dnm1, active compounds read low 0.984 | S. cerevisiae deletion strains, locus YLL026W, active compounds read low 1.01 | S. cerevisiae deletion strains, locus YLL041C, strain sdh2, active compounds read low 1.01 | S. cerevisiae deletion strains, locus YLR027C, strain aat2, active compounds read low 1.02 | S. cerevisiae deletion strains, locus YLR039C, strain RIC1, active compounds read low 0.964 | S. cerevisiae deletion strains, locus YLR058C, strain SHM2, active compounds read low 0.975 | S. cerevisiae deletion strains, locus YLR102C, strain apc9, active compounds read low 0.986 | S. cerevisiae deletion strains, locus YLR113W, strain HOG1, active compounds read low 0.983 | S. cerevisiae deletion strains, locus YLR221C, strain rsa3, active compounds read low 0.987 | S. cerevisiae deletion strains, locus YLR258W, strain gsy2, active compounds read low 0.996 | S. cerevisiae deletion strains, locus YLR262C, strain YPT6 (second series), active compounds read low 1.02 | S. cerevisiae deletion strains, locus YLR262C, strain YPT6, active compounds read low 0.958 | S. cerevisiae deletion strains, locus YLR268W, strain sec22, active compounds read low 0.99 | S. cerevisiae deletion strains, locus YLR320W, strain mms22, active compounds read low 0.957 | S. cerevisiae deletion strains, locus YLR330W, strain CHS5, active compounds read low 1 | S. cerevisiae deletion strains, locus YLR342W, strain FKS1 (second series), active compounds read low 1.01 | S. cerevisiae deletion strains, locus YLR342W, strain FKS1, active compounds read low 1.02 | S. cerevisiae deletion strains, locus YLR357W, strain rsc2, active compounds read low 1.03 | S. cerevisiae deletion strains, locus YLR370C, strain arc18, active compounds read low 1.01 | S. cerevisiae deletion strains, locus YLR371W, strain rom2, active compounds read low 0.996 | S. cerevisiae deletion strains, locus YLR384C, strain iki3, active compounds read low 1.01 | S. cerevisiae deletion strains, locus YLR418C, strain cdc73, active compounds read low 0.995 | S. cerevisiae deletion strains, locus YML016C, strain PPZ1, active compounds read low 0.986 | S. cerevisiae deletion strains, locus YML032C, strain rad52, active compounds read low 0.994 | S. cerevisiae deletion strains, locus YML120C, strain ndi1, active compounds read low 0.998 | S. cerevisiae deletion strains, locus YML124C, strain tub3, active compounds read low 0.995 | S. cerevisiae deletion strains, locus YMR058W, strain fet3, active compounds read low 1.02 | S. cerevisiae deletion strains, locus YMR078C, strain ctf18, active compounds read low 0.994 | S. cerevisiae deletion strains, locus YMR125W, strain sto1, active compounds read low 1.02 | S. cerevisiae deletion strains, locus YMR129W, active compounds read low 1 | S. cerevisiae deletion strains, locus YMR205C, strain PFK2, active compounds read low 1.02 | S. cerevisiae deletion strains, locus YMR223W, strain ubp8, active compounds read low 0.992 | S. cerevisiae deletion strains, locus YMR231W, strain pep5, active compounds read low 1.02 | S. cerevisiae deletion strains, locus YMR307W, strain GAS1, active compounds read low 1.05 | S. cerevisiae deletion strains, locus YNL067W, strain RPL9B, active compounds read low 0.966 | S. cerevisiae deletion strains, locus YNL071W, strain lat1, active compounds read low 0.983 | S. cerevisiae deletion strains, locus YNL153C, strain GIM3, active compounds read low 0.989 | S. cerevisiae deletion strains, locus YNL183C, strain NPR1, active compounds read low 0.919 | S. cerevisiae deletion strains, locus YNL209W, strain ssb2, active compounds read low 1.03 | S. cerevisiae deletion strains, locus YNL233W, strain BNI4, active compounds read low 0.974 | S. cerevisiae deletion strains, locus YNL248C, strain rpa49, active compounds read low 1.03 | S. cerevisiae deletion strains, locus YNL250W, strain rad50, active compounds read low 0.973 | S. cerevisiae deletion strains, locus YNL271C, strain bni1, active compounds read low 0.998 | S. cerevisiae deletion strains, locus YNL298W, strain CLA4, active compounds read low 0.996 | S. cerevisiae deletion strains, locus YNL307C, strain MCK1, active compounds read low 0.993 | S. cerevisiae deletion strains, locus YNL322C, strain KRE1 (second series), active compounds read low 1.02 | S. cerevisiae deletion strains, locus YNR049C, strain mso1, active compounds read low 1.01 | S. cerevisiae deletion strains, locus YNR052C, strain pop2, active compounds read low 0.998 | S. cerevisiae deletion strains, locus YOL006C, strain TOP1, active compounds read low 0.944 | S. cerevisiae deletion strains, locus YOL012C, strain htz1 0.788 | S. cerevisiae deletion strains, locus YOL147C, strain pex11, active compounds read low 0.995 | S. cerevisiae deletion strains, locus YOR001W, strain rrp6, active compounds read low 0.966 | S. cerevisiae deletion strains, locus YOR061W, strain CKA2, active compounds read low 0.958 | S. cerevisiae deletion strains, locus YOR069W, strain VPS5, active compounds read low 0.995 | S. cerevisiae deletion strains, locus YOR070C, strain gyp1, active compounds read low 1.02 | S. cerevisiae deletion strains, locus YOR080W, strain dia2, active compounds read low 1.03 | S. cerevisiae deletion strains, locus YOR083W, strain WHI5, active compounds read low 0.959 | S. cerevisiae deletion strains, locus YOR106W, strain vam3, active compounds read low 1.03 | S. cerevisiae deletion strains, locus YOR136W, strain idh2, active compounds read low 0.986 | S. cerevisiae deletion strains, locus YOR144C, strain elg1, active compounds read low 0.992 | S. cerevisiae deletion strains, locus YOR184W, strain ser1, active compounds read low 1.01 | S. cerevisiae deletion strains, locus YOR231W, strain MKK1, active compounds read low 0.966 | S. cerevisiae deletion strains, locus YOR265W, strain rbl2, active compounds read low 0.994 | S. cerevisiae deletion strains, locus YOR270C, strain vph1, active compounds read low 0.924 | S. cerevisiae deletion strains, locus YOR290C, strain snf2, active compounds read low 1.01 | S. cerevisiae deletion strains, locus YOR316C, strain cot1, active compounds read low 0.989 | S. cerevisiae deletion strains, locus YPL051W, strain arl3, active compounds read low 0.997 | S. cerevisiae deletion strains, locus YPL055C, strain LGE1, active compounds read low 0.918 | S. cerevisiae deletion strains, locus YPL078C, strain atp4, active compounds read low 1.03 | S. cerevisiae deletion strains, locus YPL106C, strain sse1, active compounds read low 1.01 | S. cerevisiae deletion strains, locus YPL240C, strain hsp82, active compounds read low 1.01 | S. cerevisiae deletion strains, locus YPL256C, strain CLN2, active compounds read low 0.953 | S. cerevisiae deletion strains, locus YPR119W, strain clb2, active compounds read low 0.983 | S. cerevisiae deletion strains, locus YPR141C, strain kar3, active compounds read low 0.988 | S. cerevisiae deletion strains, locus YPR163C, strain tif3, active compounds read low 0.986 | S. cerevisiae deletion strains, locus YPR167C, strain met16, active compounds read low 0.993 | S. cerevisiae deletion strains, strain wtn01, active compounds read low 0.995 | S. cerevisiae strains, strain wild type, active compounds read low 0.982
